Source: the supplement of paper PMC10981050
“And” between values parts separate entries of the source, which are not always exact repeats. Equal values may be shown once. Where a name gives a salt, the structure may show the parent alone.

Columns and labels:
Test in all cases: cell viability relative to vehicle control; higher = less cytotoxic
Settings in all cases: 10 µM
[1] = tested on: K562
How it was run: (§1)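 Mutant clones made by CRISPR editing and their isogenic wild-type counterparts, from four leukaemia lines, were exposed to a single 10 µM dose of each library compound for 48 h. The supernatant was then removed and CellTiter-Glo luminescence was read. Viability was reported as percent of the on-plate vehicle control.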

[2] = tested on: MARIMO
How it was run: as §1

[3] = tested on: MOLM14
How it was run: as §1

[4] = tested on: OCI-AML2
How it was run: as §1

Compound	cell viability ([1]; SRSF2 genotype: SRSF2 P95H/wt)	cell viability ([1]; SRSF2 genotype: SRSF2 wt/wt) [%]	cell viability ([2]; SRSF2 genotype: SRSF2 P95H/wt) [%]	cell viability ([2]; SRSF2 genotype: SRSF2 wt/wt) [%]	cell viability ([3]; SRSF2 genotype: SRSF2 P95H/wt) [%]	cell viability ([3]; SRSF2 genotype: SRSF2 wt/wt) [%]	cell viability ([4]; SRSF2 genotype: P95H/wt) [%]	cell viability ([4]; SRSF2 genotype: wt/wt) [%]
CN(C)CCCN1c2ccccc2Sc2ccc(Cl)cc21 [Chlorpromazine HCl]	75.5% and 73.7%	65.6	40.4	44.1	40.7	43.7	25.3	28.6
CN(CCNc1ccnc2cc(Cl)ccc12)CCNc1ccnc2cc(Cl)ccc12	17.1% and 23.8%	18.8	19.4	11.8	0.51	0.43	0.35	0.6
COc1cc2c3cc1Oc1c(OC)c(OC)cc4c1[C@@H](Cc1ccc(O)c(c1)Oc1ccc(cc1)C[C@@H]3N(C)CC2)N(C)CC4 [Berbamine (dihydrochloride)]	72.6% and 53.2%	66.9	70.8	72.8	68.2	78.2	57.1	60.4
Cn1c(O)c(C2=c3ccccc3=NC2=O)c2ccccc21 [Meisoindigo]	22.4% and 19.2%	43.4	0.73	0.66	0.36	0.48	0.36	0.46
OC[C@@H](O)[C@@H](O[C@H]1O[C@H](CO)[C@@H](O)[C@H](O)[C@H]1O)[C@H](O)[C@@H](O)CO [Maltitol]	98.2% and 88.7%	98.6	99.6	105	99.6	99.9	96.8	107
Oc1ccc(-c2c(-c3ccccc3)nn3c(C(F)(F)F)cc(C(F)(F)F)nc23)cc1	87.4% and 87.6%	83	85.7	93.3	75.9	86.1	92	103
CC[C@@H](C)Nc1cc(C(=O)N[C@H]2C[C@H]3CC[C@@H](C2)N3c2ccc(C(=O)C3CC3)cn2)c(C)cc1C(N)=O	19.1% and 26.9%	23	32.8	28.5	2	2.43	14.2	21
C=C1C[C@@]23CC[C@H]4[C@@](C)(CCC[C@@]4(C)C(=O)O)[C@@H]2CC[C@]1(O[C@@H]1O[C@@H](CO)[C@@H](O)[C@H](O)[C@@H]1O[C@@H]1O[C@@H](CO)[C@@H](O)[C@H](O)[C@@H]1O)C3 [Steviolbioside]	111% and 108%	107	114	99.5	118	110	104	103
O=c1ncccn1[C@@H]1O[C@H](CO)[C@@H](O)[C@H]1O [Zebularine]	90.9% and 85.1%	82.2	87.7	91.4	89.7	89.7	96.6	86.6
CCCCCCCCCC(C)=O [Methylnonylketone]	93.2% and 96.8%	96.3	96.2	101	97.7	99.7	99.5	97.2
CN(C)C(=N)NC(=N)N [Metformin hydrochloride (Glucophage)]	108%	110	108	110	105	104	102	116
